# Measured values as given in PubChem BioAssay (NCI).
# Compounds without any hit were thinned out: in the full panel of roughly 83,000, 20% have a hit.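 Activity criterion: percent growth below 10, measured after cells in 96-well plates were exposed to a single compound concentration for 48 hours.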 Values without a mark were called inactive. Activity calls are given as the source filed them.
# Tested on: MOLT-4 leukemia
# Experiment: NCI-60 one-dose screen, 48 h (100 = growth as untreated, 0 = no growth, -100 = all killed)
# Conditions: 10 µM unless noted
row,Compound,growth
1,COCCn1cc(-c2csc(-c3c[nH]c4ccccc34)n2)c2cccnc21,25.7%
2,CCN(CC)c1ccc(-c2cc(-c3cc(OC)c(OC)c(OC)c3)nc(N3CCC(O)CC3)c2C#N)cc1,2.73% (active)
3,CN1C(=O)/C(=C/c2ccc(C(=O)Nc3ncc(Cc4cccc(C(F)(F)F)c4)s3)cc2)SC1=S,46.8%
4,Nc1ncnc2c1N=C(c1ccc(Cl)cc1)CC(c1cccc(Nc3ccnc4cc(Cl)ccc34)c1)N2 (centres undefined),12.3%
5,COCCn1cc(-c2nc(-c3cc4cccnc4n3C)cs2)c2ccccc21,26.6%
6,COC(=O)[C@]1(C)CCC[C@]2(C)[C@H]3C[C@@H]4[C@H]5[C@@H]6CC/C(=N\OCC/C(N)=N/O)[C@H]5[C@@]3(CC[C@H]21)CC4(C(C)C)O6,28%
7,Cc1cccc(-c2nc(C(C)C)sc2-c2ccnc(NCCCNS(=O)(=O)c3ccc(Cl)cc3)c2)c1,52.3%
8,O=C(/C=C/C12c3ccccc3C(c3ccccc31)C1C(=O)NC(=O)C12)c1ccc(Cl)cc1Cl (centres undefined),-0.49% (active)
9,CC(C)(C)CC(C)(C)Nc1c(-c2c(O)c3ccccc3oc2=O)nc2sc3ccccc3n12,28.5%
10,CN(C)CCC(CCN(C)C)(C(=O)O)c1ccccc1,109%
11,Cn1c(=O)[nH]c(=O)c2nc3c(nc21)-c1ccccc1C3=O,105%
12,C=C(c1ccc(C(=O)O)c(F)c1)c1cc2c(cc1C)C(C)(C)CCC2(C)C,82.4%
13,C=C1C(=O)O[C@H]2[C@H]1CC/C(COC(=O)C(=O)c1c[nH]c3ccc(Cl)cc13)=C\CC[C@@]1(C)O[C@@H]21,-12.4% (active)
14,N#Cc1c(-c2ccc(Br)cc2)nc2c(N=Nc3ccc(S(N)(=O)=O)cc3)c(N)nn2c1N,1.59% (active)
15,CCN(CC)CCN1C(=O)c2c(c3c4ccccc4[nH]c3c3ccc4ccccc4c23)C1=O,-29.5% (active)
16,O=C(/C=C/c1ccccc1)N(C1CCCCC1)C1CCCCC1,92.1%
17,Nc1nc(N(Cc2ccccc2)c2ccccc2)c2cn[nH]c2n1,62.2%
18,CN1CC(c2ccc(Br)cc2)C(C(=O)c2ccc(Br)cc2)C12C(=O)Nc1ccccc12 (centres undefined),64.3%
19,Nc1nc(C(=O)N/N=C/c2ccc(F)cc2)nn1-c1ccc(S(N)(=O)=O)cc1,111%
20,COc1ccc(-c2nc(SCC(=O)Nc3nc4ccc(C)cc4s3)[nH]c(=O)c2C#N)cc1OC,99.4%

row,Compound,growth
1,CNC(=O)NCC1OC(n2cnc3c(NC(=O)Nc4ccccc4)ncnc32)C2OC(=O)CC12 (centres undefined),69.7%
2,COc1ccc(NC(=O)c2ccc(Nc3ncnc4c3cnn4-c3cccc(F)c3)cc2)cc1,100%
3,CC(C)NS(=O)(=O)/N=C1\NC(=O)NC1=C(Cl)Cl,87%
4,Cc1ccc2cnc(N)c(C#Cc3cc(C(=O)Nc4ccc(CN5CCN(C)CC5)c(C(F)(F)F)c4)cnc3C)c2c1,-5.68% (active)
5,Cc1nn(-c2ccc([N+](=O)[O-])cc2)c2ncnc(N/N=C/c3ccccc3O)c12,4% (active)
6,CC(C)(C)OC(=O)CN1CCc2c(sc3ncnc(N4CCN(c5ccc(F)cc5)CC4)c23)C1,53.4%
7,COC(=O)[C@@]1(C)CC[C@]2(C)CC[C@]3(C)C4=CC=C5C(=CC(=O)C(O)=C5C)[C@]4(C)[C@@H](O)C[C@@]3(C)[C@@H]2C1,-20% (active)
8,Cc1cc(Cl)nc(N2CCN(CCNc3ccnc4cc(Cl)ccc34)CC2)n1,32.6%
9,Cc1ccc(C)c2c1sc1nc(N3CCOCC3)c(C#N)c(=O)n12,110%
10,COc1ccc2c(c1)CC[C@@H]1[C@@H]2CC[C@]2(C)c3c(cc(C#N)c4c3sc3ccccc34)C[C@@H]12,92.1%
11,C=C1C(=O)O[C@H]2[C@H]1CC/C(COC(=O)NCc1ccc(Cn3c(=O)sn(-c4ccc(I)cc4)c3=O)cc1)=C\CC[C@@]1(C)O[C@@H]21,5.6% (active)
12,O=C(O)CC(C(=O)O)/C(=C\c1ccccc1)c1ccccc1 (centres undefined),98.9%
13,CCN(CC)CCOc1ccc(Nc2ncc3cc(-c4c(Cl)cccc4Cl)c(=O)n(CCOC)c3n2)cc1,1.6% (active)
14,O=C(c1ccc(Br)cc1)C(Br)C(c1ccc(Cl)cc1)C(c1ccccc1)[N+](=O)[O-] (centres undefined),89.7%
15,CN1CCOCCN(C)Cc2ccc3ccc(cc3c2)CN(C)CCOCCN(C)Cc2ccc3ccc(cc3c2)C1,74%
16,COc1ccc(CN2C(=O)OC(C)(COC(C)=O)C2=O)cc1 (centres undefined),95.6%
17,CN(C)c1ccc(/C=N\NC(=O)c2ccc3nc(-c4ccc(Cl)cc4)[nH]c3c2)cc1,23.6%
18,COCCn1cc(-c2csc(-c3c[nH]c4ccc(F)cc34)n2)c2cccnc21,14.2%
19,C/C(Cc1ccc(Cl)cc1)=C(\c1ccc(OCCN2CCCCCC2)cc1)c1ccc(OC(=O)c2ccccc2)cc1,9.42% (active)
